# Source: PubChem (National Center for Advancing Translational Sciences (NCATS))
# Many of the other results were omitted from the sample, so hits are more common in it than they were.
# CHX counter: counter-screen for Shiga toxin inhibitors: cycloheximide protein synthesis inhibition | max response, % | 12% of 300,000 active | cell reporter, cycloheximide protein synthesis inhibition counterscreen | AID 2314; in the data active = max response mostly above about 13%, no sharp cut-off; inactive = mostly below about 14%; also: read at 38.3 µM for the half of the compounds with a filed dose; 0% is about no effect
# Shiga inhibitor: inhibitors of Shiga toxin in Vero cells | Vero cells, Shiga toxin protein synthesis inhibition reporter | inhibition, % at 38.7 µM | 9.2% of 290,000 active | AID 2315; in the data active = inhibition mostly above about 28%, no sharp cut-off; inactive = mostly below about 43%; also: 0% is about no effect
# Tb PYK inh: T. brucei pyruvate kinase inhibition | TbPYK enzyme, Kinase-Glo Plus ATP luminescence, 45 min | Potency, µM (series often up to 76.8 µM), without a hit: top-dose activity, negative = inhibition, hits mostly inhibitors | Q57TT1 | AID 624173 | 0.12% of 410,000 active; also: potency is read from the fitted curve at half-maximal effect; % is scaled to controls: 0 for no effect and ±100 for the full control effect; nearly all actives have a fitted effect of over 50% in size
#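 Quantitative HTS: titrated library compounds versus trypanosomal pyruvate kinase in TEA buffer (pH 7.2) containing KCl, MgCl2, BSA and Tween-20. Reactions were initiated with ADP, 130 uM final. Kinase-Glo Plus luminescence was read after 45 min at RT.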
# LmPK inh: blocks Leishmania mexicana pyruvate kinase activity. Potency, µM (highest dose often 57.5 µM), inactives show at the highest dose activity change, negative = inhibition, most hits filed as inhibitors. AID 1721. Q27686. purified LmPK, Kinase-Glo ATP luminescence, 1 h. 0.37% of 290,000 active; also: potency is read from the fitted curve at half-maximal effect; % is scaled to controls: 0 for no effect and ±100 for the full control effect
# Target sequence (Q27686 whole entry, looked up): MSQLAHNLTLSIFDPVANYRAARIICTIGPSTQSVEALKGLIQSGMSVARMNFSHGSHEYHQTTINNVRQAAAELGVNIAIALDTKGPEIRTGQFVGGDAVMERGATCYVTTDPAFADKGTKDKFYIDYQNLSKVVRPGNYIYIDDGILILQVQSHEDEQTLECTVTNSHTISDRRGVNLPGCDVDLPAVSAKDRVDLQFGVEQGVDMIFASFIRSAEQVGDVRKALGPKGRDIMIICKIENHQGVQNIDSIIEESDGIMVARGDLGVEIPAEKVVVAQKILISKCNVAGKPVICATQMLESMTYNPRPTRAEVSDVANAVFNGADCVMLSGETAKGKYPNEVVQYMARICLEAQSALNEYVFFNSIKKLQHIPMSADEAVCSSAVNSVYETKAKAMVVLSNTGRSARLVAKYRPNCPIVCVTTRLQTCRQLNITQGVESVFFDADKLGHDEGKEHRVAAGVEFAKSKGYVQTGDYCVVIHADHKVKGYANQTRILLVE
#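 Kinase-Glo luminescence read after 1 h RT reaction of 0.1 nM LmPK with 0.5 mM PEP and 0.1 mM ADP. Activity scaled between uninhibited and enzyme-free controls.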
# RE007 growth inh: less growth of the S. pombe RE007 Vpr strain; S. pombe RE007 Vpr strain, BacTiter-Glo ATP luminescence, 24 h; Potency, µM (titrated, usually from 92.2 µM), without a hit: at the highest dose activity change, negative = less growth, usual class: inhibitors; 0.21% of 360,000 active; AID 651644; active = well fitted falling curve with a large enough effect; inconclusive = small, poorly fitted or top-dose-only effect; inactive = no such curve, though single readings can be large or run the other way; also: potency is read from the fitted curve at half-maximal effect; % is scaled to controls: 0 for no effect and ±100 for the full control effect; nearly all actives have a fitted effect of over 50% in size
#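 Fission yeast strain RE007, carrying one chromosomally integrated HIV-1 vpr copy, was seeded at OD 0.01 in PMG+AL medium with 23 nL pinned compound. After 24 h at 30 °C and 99% humidity, viability was read by BacTiter-Glo luminescence.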
# Giardia FBPA inh: blocks Giardia fructose-bisphosphate aldolase activity; A8B2U2; purified Giardia FBPA; Potency, µM (top dose mostly 59.6 µM), inactives show at the top dose activity, negative = inhibition, most hits filed as inhibitors; 0.71% of 290,000 active; AID 2451; also: potency is read from the fitted curve at half-maximal effect; % is scaled to controls: 0 for no effect and ±100 for the full control effect; nearly all actives have a fitted effect of over 55% in size
#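 40 nM FBPA preincubated 10 min at RT with compound (up to 57.5 uM final), then substrate plus GAPDH/TPI/NAD/arsenate coupling and diaphorase/resazurin added. Fluorescence read after 20 min at RT, 525/598 nm.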
# The depositor's hits bear a star; ? = inconclusive; nt = no result given; [ ] = another dose, or the depositor's remark. Unless noted, calls follow the shape of the dose curve; as a rule, active = well fitted curve in the direction sought with a large enough effect; inconclusive = small, poorly fitted or top-dose-only effect, or another doubt; inactive = no such curve, though single readings can be large; an effect the other way counts as inactive or inconclusive.
SMILES,CHX counter,Shiga inhibitor,Tb PYK inh,LmPK inh,RE007 growth inh,Giardia FBPA inh
Cc1noc(C)c1COc1cccc(C(=O)OCCOc2ccc(F)cc2)c1,26*,52*,3%,1%,-15%,7%
Cc1ccc(NC(=O)c2c(C)nn(-c3ccccc3)c2Cl)c(C)c1,23*,60*,-5%,0%,-7%,-3%
Cc1[nH]nc(N=CC2=C(O)CC(c3ccco3)CC2=O)c1-c1ccccc1 (stereo not drawn),14*,73,1%,1%,-3%,-9%
NS(=O)(=O)c1ccc(NC(=S)NC(=O)c2ccc(-c3ccccc3)cc2)cc1,-4,-9,0%,-6%,3%,12%
CCC[C@@H]1C[C@@]1(CCC)C(NC(=O)c1ccco1)c1ccc(Cl)cc1 (stereo partly drawn),nt,nt,nt,nt,nt,1%
CNS(=O)(=O)c1ccc(NCC2COc3ccccc3O2)c([N+](=O)[O-])c1 (stereo not drawn),16*,-5,-7%,0%,8%,1%
c1csc(-c2nc3ccccn3c2NC2CCCCC2)c1,-3,-19,3%,-2%,-19%,-2%
COC(=O)CCCCCCCCC(=O)Nc1nc2ccccc2s1,-1,14,-2%,5%,5%,5%
COc1ccccc1N1CCN(C2=Nc3cccc4cccc2c34)CC1,34*,69,3%,2%[11.5 µM],-7%,-29%
O=C(/C=C\c1ccccc1[N+](=O)[O-])Nc1ccccc1,39*,52*,5%,-15%,8%,-5%
CCS(=O)(=O)N1Cc2ccccc2CC1C(=O)Nc1nc(C)cs1 (stereo not drawn),43*,85*,4%,3%,2%,-3%
O=C(NCCCc1nc2ccccc2n1Cc1ccccc1Cl)c1ccco1,nt,nt,-3%,nt,nt,nt
O=C(O)CSc1nc2ccccc2s1,8,6,-1%,-13%,1%,17%
COCCNC(=O)C(=O)N/N=C(\C)CC(=O)Nc1cccc(C(F)(F)F)c1,13,20,-1%,7%,7%,-13%
COc1ccc(C=CC(=O)c2cc(O)ccc2O)cc1,nt,nt,-4%,nt,-7%,nt
COc1ccc(Cl)cc1C(=O)NC1=NCCS1,16*,23,-2%,1%,-20%,-2%
CCN(CC)C(=N)/C(C#N)=N/Nc1ccc(C)cc1,44*,87*,0%,-3%,-19%,-23%
COc1cccc(C(=O)N2CCN(c3ncccn3)CC2)c1,-3,-6,-2%,2%,-4%,8%
COc1ccc(/C=C/C(=O)NC(=S)N2CCSCC2)cc1,37*,49,-3%,-9%,-3%,-10%
COc1ccc(C2C3=C(N=C4SCC(=O)N42)c2ccccc2CC3)cc1OC (stereo not drawn),-1,-9,2%,1%,16%,?
CCCCN(CC)C(=O)CSc1c2c(nc3ccc(Cl)cc13)CCCC2,nt,nt,1%,nt,nt,nt
CCCC(=O)c1ccc(N2CCOCC2)c(F)c1,38*,68*,-3%,-1%,-21%,4%
Cc1onc(NC(=O)NC(=O)c2ccccc2F)c1Br,21*,37,-3%,-7%,8%,nt
COc1ccccc1NC(=O)NCC(=O)Nc1ccc(F)c(F)c1,9,15,0%,0%,5%,0%
COc1cc2c(cc1OC)C(c1ccc(Cl)cc1)N(c1ccc(C)c(F)c1)C(=O)C2 (stereo not drawn),nt,nt,2%,nt,nt,nt
SMILES,CHX counter,Shiga inhibitor,Tb PYK inh,LmPK inh,RE007 growth inh,Giardia FBPA inh
COc1ccc(Oc2ncc3nc(-c4cccs4)c(=O)n(C)c3n2)cc1,nt,nt,2%,nt,nt,-11%
CCOC(=O)c1c(C)c(-c2ccccc2)n(CC(=O)NCCc2ccc(C)cc2)c1C,nt,nt,0%,nt,nt,nt
CSc1nc(C)c(C(=O)C[n+]2ccc(C)cc2)cc1C#N,-2,3,7%,2%,-3%,2%
CC(=O)Nc1ccc(/C(C)=N/NC(=O)c2ccccc2Cl)cc1,29*,50*,8%,-2%,-18%,0%
CC(C)(C)c1ccc(O)c(N=Cc2c(O)ccc3ccccc23)c1,4,9,-13%,1%,-1%,-2%
Cc1cccc(N=C2NC(=O)/C(=C/c3cccn3C)S2)c1C,3,14,-2%,-2%,-11%,-11%
COc1ccc2nc(-c3ccco3)c(-c3ccco3)nc2c1,54*,56,?,-8%,?,?
CCN(CCO)c1ccc(N=Cc2c(O)n(C)c(=S)[nH]c2=O)cc1,44*,80*,-6%,-12%,0%,?
O=C(COC(=O)/C=C/c1cccs1)Nc1cccc(S(=O)(=O)N2CCOCC2)c1,-4,-2,-1%,0%,-11%,4%
Cc1ccc(NC(=O)C2CCCN(c3ncccn3)C2)c(C)c1 (stereo not drawn),33*,49*,-6%,4%,?,9%
O=C(Nc1ccc(SC(F)F)cc1)C1=COCCO1,34*,70*,-2%,-22%,-20%,0%
Cc1nc2cc(-c3cccs3)[nH]n2c(=O)c1C,nt,nt,-3%,nt,-18%,nt
COc1ccc(N2CCN(C(CNC(=O)c3c(F)cccc3F)c3ccc4c(c3)OCO4)CC2)cc1 (stereo not drawn),nt,nt,-6%,nt,nt,nt
c1cncc(-c2nc3ccccc3o2)c1,21*,39,-7%,-14%,-10%,-2%
Cc1ccc(C(=O)Nc2ccc(N3CCCC3)cc2)c(C)c1,15*,41,-12%,-1%,-13%,?
CC1(C)Cc2c(sc(NC(=O)c3ccco3)c2C(=O)O)CO1,30*,44,1%,-16%,0%,2%
O=C1CN(c2ccccc2)C(=S)N1C(=O)c1ccccc1,46*,47*,0%,-4%,-9%,-9%
Cn1ccnc1SCC(=O)Nc1cc(Cl)ccc1Cl,nt,nt,-3%,nt,nt,nt
Cc1ccc(NC(=O)[C@H](Cc2ccccc2)N2Cc3ccccc3C2=O)cc1,nt,nt,-5%,nt,nt,nt
CC1=C(C(=O)Nc2ccccn2)C(c2ccc(Cl)cc2)NC(=S)N1 (stereo not drawn),46*,72*,3%,6%,-11%,3%
O=C(CSCc1ccc(F)cc1)NC1CCCC1,26*,37*,2%,-6%,-4%,3%
COc1ccc(C(=O)NNC(=S)NC(=O)/C=C/c2cccs2)cc1,37*,111*,-10%,25µM*,-12%,1%
O=C(CSCc1ccc(Cl)cc1)Nc1ccccc1O,13,21,-4%,-1%,-1%,-6%
O=C(c1cc(-n2cnnc2)ccc1Cl)N1CCN(c2nc(-c3ccccc3)cs2)CC1,-1,3,-23%,-3%,1%,0%
Nc1ccccc1OCCOc1ccccc1N,20*,31,3%,-3%,15%,-1%
CN(C(=O)COC(=O)c1cccnc1Nc1cccc(C(F)(F)F)c1)C1CCS(=O)(=O)C1 (stereo not drawn),-3,-6,12%,4%,-18%,3%
